PubChem BioAssay AID1053127 (Broad Institute, 2014)
Entries with a potency or affinity are not part of this list. The source made the active and inactive calls.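 How the source made its calls: active means compounds whose fitted curve of lowered CTGF expression reaches half effect within a set concentration limit; inconclusive means flat moderate drop in CTGF, or unreliable curve fit; inactive means the rest.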

Assay: YAP1 overexpression rescue of CTGF inhibition – DLD1 cells, RT-qPCR, cherry-pick, mechanism study for YAP1 pathway inhibitor project, dose response (AID 1053127)
Conditions: DLD1 YAP1-overexpressing, CTGF mRNA qPCR, 24 h; series mostly up to 26 µM; CTGF fold change (delta-delta-Ct), lower = inhibition: at the top concentration

CTGF fold change (delta-delta-Ct), lower = inhibition, inactive:
CC(C)(C)[S@](=O)N1Cc2cc(C(=O)NCCc3ccncc3)nc(-c3cccc(-c4cccc(C#N)c4)c3)c2[C@@H]1CCO 1.03 unspecified, COc1ccc2c3c([nH]c2c1)[C@H](CO)NCC31CCN(C(=O)Cc2cccnc2)CC1 1.14 unspecified, CC(C)(C)S(=O)N1Cc2cc(C(=O)NCc3ccc4c(c3)OCO4)nc(-c3cccc(-c4cccc(F)c4)c3)c2[C@@H]1CCO (stereo not given in full) 1.09 unspecified, CO[C@@H]1CN(C)C(=O)c2cc(NS(=O)(=O)c3ccccc3C)ccc2OC[C@@H](C)N(S(=O)(=O)c2ccccc2)C[C@H]1C 1 unspecified, CCCNC(=O)N1[C@H](C#N)[C@@H](c2ccc(C#Cc3cccc(F)c3)cc2)[C@@H]1CO 3.14 unspecified, C[C@@H]1CN([C@H](C)CO)C(=O)CCCn2nncc2CO[C@@H]1CN(C)C(=O)c1cc(-c2ccccc2)on1 0.649 unspecified, O=C(c1cccc(F)c1)N1CCCCN2[C@@H](CO)[C@H](c3ccc(C#CC4(O)CCCC4)cc3)[C@@H]2C1 0.713 unspecified, COc1ccc(NC(=O)N(C)C[C@H]2Oc3c(NC(=O)CCCCCC(=O)Nc4ccccc4N)cccc3C(=O)N([C@H](C)CO)C[C@@H]2C)cc1 1.07 unspecified [at 23.5 µM], COc1ccc2c3c(n(C)c2c1)[C@H](CO)N(S(C)(=O)=O)CC31CCN(C(=O)Nc2cccc(F)c2)CC1 1.04 unspecified, O=S(=O)(c1ccccc1)N1CCCCN2[C@H](C1)[C@@H](c1ccc(C#CC3CCCC3)cc1)[C@@H]2CO 0.946 unspecified
